Source: PubChem BioAssay (NCI)
About 83,000 compounds went through this panel and 20% of them were active in at least one assay; those are over-represented in the sample as a whole.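 Activity criterion: percent growth below 10, measured after cells in 96-well plates were exposed to a single compound concentration for 48 hours.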 The source made the active and inactive calls.

Legend:
Test in all cases: NCI-60 one-dose screen, 48 h (100 = growth as untreated, 0 = no growth, -100 = all killed)
Conditions in all cases: 10 µM unless noted
[1] = test system: HCT-15 colon
[2] = test system: HT29 colon
[3] = test system: SNB-75 CNS
[4] = test system: SNB-19 CNS
[5] = test system: U251 CNS
[6] = test system: PC-3 prostate
[7] = test system: SK-MEL-5 melanoma
[8] = test system: UACC-62 melanoma
[9] = test system: LOX IMVI melanoma
[10] = test system: SK-MEL-28 melanoma
[11] = test system: EKVX NSCLC
[12] = test system: SN12C renal
[13] = test system: UO-31 renal
[14] = test system: TK-10 renal
[15] = test system: ACHN renal
[16] = test system: CAKI-1 renal
[17] = test system: A498 renal
[18] = test system: CCRF-CEM leukemia
[19] = test system: MOLT-4 leukemia

Measured: growth

CNS(=O)(=O)Nc1nccc(Cc2c(C)c3ccc(Oc4ncccn4)cc3oc2=O)c1F
inactive: [1] 63.7% | [2] 10.4% | [3] 78.1% | [4] 63.7% | [5] 54.8% | [6] 101% | [7] 23.1% | [9] 25.6% | [11] 55% | [12] 73.1% | [13] 53.8% | [14] 34.1% | [15] 56.8% | [16] 44.7% | [18] 84.4% | [19] 76.2%
active: [8] 4.49% | [10] 8.61% | [17] -17.2%

COc1cc2ncnc3c2cc1OCCCCCN(C)Cc1ccc(Br)cc1N3
inactive: [1] 19.5% | [2] 28.9% | [3] 74.5% | [4] 88.4% | [5] 68.6% | [6] 39% | [7] 72.7% | [8] 43.8% | [9] 32.8% | [10] 74.8% | [11] 21.4% | [12] 32.5% | [13] 11.2% | [16] 19.3% | [17] 60.9% | [18] 51.8% | [19] 22.1%
active: [14] 3.42% | [15] 8.64%

COCC(=O)NC/C=C/c1ccc2ncnc(Nc3ccc(Oc4ccc(C)nc4)c(C)c3)c2c1
inactive: [1] 33.3% | [2] 12.2% | [3] 57.2% | [4] 77.9% | [5] 62.9% | [6] 74.1% | [7] 13.1% | [9] 31.7% | [10] 12.2% | [11] 38.9% | [12] 34.9% | [13] 16.8% | [15] 16.1% | [16] 18.6% | [17] 24.6% | [18] 79.2% | [19] 29.3%
active: [8] 7.95% | [14] 5.8%

CNC(=O)c1ccc(Nc2ncc(C(F)(F)F)c(NCc3nccnc3N(C)S(C)(=O)=O)n2)cc1
inactive: [6] 10.5%
active: [1] 1.88% | [2] -11.9% | [3] -44.7% | [4] 7.45% | [5] 1.49% | [7] -49.5% | [8] -70% | [9] 0.319% | [10] 1.14% | [11] -4.53% | [12] 5.6% | [13] -6.92% | [14] -21.5% | [15] 3.54% | [16] 0.765% | [17] -42.2% | [18] 4.49% | [19] -9.42%

COc1cc2nc(Nc3cccc(Cl)c3)nc(N)c2cc1OC
inactive: [3] 94.5% | [4] 106% | [5] 66.4% | [6] 53.9% | [7] 64.5% | [8] 96.3% | [9] 59.8% | [10] 83.8% | [11] 111% | [12] 79.3% | [13] 75.3% | [14] 91.9% | [15] 95.8% | [16] 146% | [17] 63.5% | [19] 53.7%
active: [1] 6.41% | [2] 6.72% | [18] -81.3%

C/C(=N\NC(=O)Cn1c(-c2ccc(S(C)(=O)=O)cc2)nc2ccccc21)c1ccc(Cl)cc1
inactive: [1] 87.8% | [2] 98.3% | [3] 81.1% | [4] 93.4% | [5] 89.7% | [6] 52.2% | [7] 91.7% | [8] 84.7% | [9] 100% | [10] 113% | [11] 101% | [12] 97.4% | [13] 66.1% | [14] 109% | [15] 93.6% | [16] 91.9% | [17] 104% | [18] 77% | [19] 79.7%

CC(=O)NCC(=O)N1[C@@H]2CC[C@H]1c1ccc(Nc3ncc(C(F)(F)F)c(NC4CCC4)n3)cc12
active: [13] 2.84% [2.5 µM]
inactive: [1] 26.8% [2.5 µM] | [2] 14.1% [2.5 µM] | [3] 19.7% [2.5 µM] | [4] 73.9% [2.5 µM] | [5] 56.2% [2.5 µM] | [6] 57.2% [2.5 µM] | [7] 58.1% [2.5 µM] | [8] 56.3% [2.5 µM] | [9] 22% [2.5 µM] | [10] 70.8% [2.5 µM] | [11] 69.1% [2.5 µM] | [12] 37.8% [2.5 µM] | [14] 43.7% [2.5 µM] | [15] 38.6% [2.5 µM] | [16] 20.5% [2.5 µM] | [17] 14.7% [2.5 µM] | [18] 40.2% [2.5 µM] | [19] 20% [2.5 µM]

CCCCN1C(=O)c2cccc3c(-c4ccc5c(c4)ncn5C4CCCCC4)ccc(c23)C1=O
inactive: [1] 106% | [2] 84.1% | [3] 92.3% | [4] 106% | [5] 98.3% | [6] 94.3% | [7] 107% | [8] 92.8% | [9] 102% | [10] 117% | [11] 99.8% | [12] 105% | [13] 82.1% | [14] 102% | [15] 107% | [16] 93.7% | [17] 118% | [18] 113% | [19] 94.7%

CO[C@@H](C)Cn1c(=O)n(C)c2cnc3ccc(-c4cncc(C(C)(C)O)c4)cc3c21
inactive: [12] 14.5% | [18] 10.4%
active: [1] 7.42% | [2] 2.26% | [3] -41.8% | [4] 8.17% | [5] 2.44% | [6] 7.66% | [7] -96.5% | [8] -37.6% | [9] -33.8% | [10] -8.17% | [11] 4.47% | [13] -18.6% | [14] -49.6% | [15] 3.66% | [16] -15.5% | [17] -55.5% | [19] -8.71%

O=C(NC[C@H](O)CO)c1ccncc1Nc1ccc(I)cc1F
inactive: [1] 43.9% | [3] 73.4% | [4] 51.5% | [5] 55.3% | [6] 86.4% | [7] 44.5% | [9] 25.2% | [11] 45.1% | [12] 60.3% | [13] 35.1% | [14] 40.5% | [15] 41.4% | [16] 32.7% | [18] 102% | [19] 90.3%
active: [2] 8.1% | [8] -7.65% | [10] -12.7% | [17] -21.9%

CC(C)NC[C@@H](C(=O)N1CCN(c2ncnc3c2[C@H](C)C[C@H]3O)CC1)c1ccc(Cl)cc1
inactive: [1] 71.2% | [2] 27.4% | [4] 26.7% | [5] 28.4% | [6] 33% | [7] 72.4% | [8] 44.6% | [9] 66.8% | [10] 55.6% | [11] 72% | [12] 64.4% | [13] 53.7% | [14] 32.2% | [15] 68.7% | [16] 45.1% | [18] 22.5% | [19] 23.3%
active: [3] 8.53% | [17] -21.7%

COc1cnc2c(c1)C(=O)c1c-2n(CCCN2CCC(O)CC2)c(=O)c2cc(Cl)ccc12
inactive: [3] 49.1% | [4] 34.2% | [6] 41.9% | [7] 50.7% | [8] 24.5% | [10] 102% | [11] 67.7% | [12] 30.5% | [13] 15% | [14] 82.8% | [16] 20.1%
active: [1] -71.5% | [2] -54.6% | [5] -76.7% | [9] -86.3% | [15] 8.76% | [17] -3% | [18] 0.479% | [19] -7.04%

Nc1nc(N)c2nc(-c3cccc(O)c3)c(-c3cccc(O)c3)nc2n1
inactive: [1] 92% | [2] 68% | [3] 39.9% | [4] 70.8% | [5] 71.6% | [6] 76.6% | [7] 89.1% | [8] 83% | [9] 89.6% | [10] 85.2% | [11] 82.2% | [12] 51.4% | [13] 65.9% | [14] 80.9% | [15] 69.3% | [16] 67.7% | [17] 74.9% | [18] 66.3% | [19] 90.6%

COC(=O)c1ccc2c(C(=Nc3ccc(N(C)C(=O)CN4CCN(C)CC4)cc3)c3ccccc3)c(O)[nH]c2c1
active: [2] 8.01% | [13] 9.57%
inactive: [1] 65.9% | [3] 18% | [4] 67.9% | [5] 45.4% | [6] 67.9% | [7] 68% | [8] 90.2% | [9] 33.6% | [10] 74.5% | [11] 94% | [12] 44.8% | [14] 46.5% | [15] 48.8% | [16] 51.8% | [17] 21.7% | [18] 40.4% | [19] 50.5%

COc1cc2nccc(Oc3ccc(NC(=O)C4(C(=O)Nc5ccc(F)cc5)CC4)cc3)c2cc1OC
inactive: [4] 29.9% | [5] 25.1% | [6] 20.8% | [11] 23.4% | [14] 15.1% | [18] 19.1% | [19] 11.6%
active: [1] 5.75% | [2] -19.1% | [3] -18.9% | [7] 3.39% | [8] -12.2% | [9] -71.2% | [10] 1.37% | [12] 9.57% | [13] -19.2% | [15] 4.85% | [16] -14.9% | [17] -44.2%

CN1CCC(CNc2ccc3ncc(-c4cccc(OC(F)(F)F)c4)n3n2)CC1
active: [1] -35.2% | [2] -46.1% | [3] -75.1% | [4] -48.6% | [5] -89.2% | [6] -20.6% | [7] -99.1% | [8] -95% | [9] -83.5% | [10] -86.4% | [11] 4.31% | [12] -81.2% | [13] -95.1% | [14] -4.7% | [15] -54.7% | [16] -62.8% | [17] -79.8% | [18] -5.49% | [19] -5.02%
